Reference: PubChem BioAssay AID1159580 (chemical genetic matrix, 2015)
Out of some 5,500 compounds screened, about 2,000 (36%) were called active. Roughly 18% stayed inconclusive and do not appear here. No stated cut-off is given here; in the data, active means normalized growth mostly below about 0.91 (no sharp cut-off); inconclusive means no clear call, values can overlap the other calls; inactive means mostly above about 0.92. Some of the results follow.

Test: chemical genetic growth profiling, strain panel (AID 1159580);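 further: tested at 20 µM; growth read once vehicle control cultures reached saturation at 30 °C; 1 = growth at the plate median or of vehicle wells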
Details: S. cerevisiae deletion strains, growth OD

Measured: normalized growth

CCN1CCC[C@H]1CNC(=O)c1cc(S(N)(=O)=O)ccc1OC
inactive: locus YAL013W, strain DEP1, stronger effect = lower value 1.02 | locus YAL040C, strain CLN3, stronger effect = lower value 1.07 | locus YCL061C, strain MRC1 (second series), stronger effect = lower value 1.01 | locus YDR150W, strain NUM1, stronger effect = lower value 1.01 | locus YDR363W, strain ESC2, stronger effect = lower value 1.03 | locus YER002W, strain NOP16, stronger effect = lower value 1.02 | locus YGR078C, strain PAC10, stronger effect = lower value 1.02 | locus YGR229C, strain SMI1, stronger effect = lower value 1.02 | locus YMR307W, strain GAS1, stronger effect = lower value 0.997 | locus YNL128W, strain TEP1, stronger effect = lower value 0.995 | locus YNL153C, strain GIM3, stronger effect = lower value 1.02 | locus YNL175C, strain NOP13, stronger effect = lower value 1 | locus YNL197C, strain WHI3, stronger effect = lower value 1.01 | locus YNL224C, strain SQS1, stronger effect = lower value 1.01 | locus YOR083W, strain WHI5 (second series), stronger effect = lower value 1.01 | locus YPL055C, strain LGE1, stronger effect = lower value 1.01
